Molecular target: C1orf64
Experiment: pooled miR-30 sensor sort-seq; sequence = guide strand
Conditions: shRNA

Question: How did the sensor-assay potency score (higher = more potent) turn out when TTCAGTGAGTCCTTGACTGTTC was run?
Answer: 0.426

Question: For TGTAAGTCTTCATTGGTGGGGT, which sensor-assay potency score (higher = more potent) is on record?
Answer: 0.329

Question: For TAGCCTCGGGAACCTCCTGGGG, which sensor-assay potency score (higher = more potent) is on record?
Answer: -1.66

Question: AAGTTGAAGACCTCACAGGCGC was tested. Which sensor-assay potency score (higher = more potent) did it give?
Answer: -0.73

Question: For TTTCAGTGAGTCCTTGACTGTT, which sensor-assay potency score (higher = more potent) is on record?
Answer: -0.901

Question: With TTAGCCTCGGGAACCTCCTGGG as the sequence, how does the sensor-assay potency score (higher = more potent) read?
Answer: -0.502

Question: How did the sensor-assay potency score (higher = more potent) turn out when ATTGGTGGGGTGACAAGCCCTC was run?
Answer: -0.204

Question: For TTGAAGACCTCACAGGCGCAGC, which sensor-assay potency score (higher = more potent) is on record?
Answer: -1.07

Question: With ATGTAAGTCTTCATTGGTGGGG as the sequence, how does the sensor-assay potency score (higher = more potent) read?
Answer: -0.782

Question: TAAGTCTTCATTGGTGGGGTGA was tested. Which sensor-assay potency score (higher = more potent) did it give?
Answer: -0.373

Question: How did the sensor-assay potency score (higher = more potent) turn out when TCAATAACAAAAGTCAGGTGAG was run?
Answer: -0.224

Question: How did the sensor-assay potency score (higher = more potent) turn out when TTCCCCACAGAACACGATGTAA was run?
Answer: -1.15

Molecular target: C1orf84
Experiment: as above
Conditions: shRNA

Question: How did the sensor-assay potency score (higher = more potent) turn out when TTAACAGGAACACCTGCCCAGC was run?
Answer: -1.3

Question: How did the sensor-assay potency score (higher = more potent) turn out when TTACATAGATCTCAGGCTGGAA was run?
Answer: -0.261

Question: With TCCAACTCAATGACAAACCGAT as the sequence, how does the sensor-assay potency score (higher = more potent) read?
Answer: -0.656

Question: Which sensor-assay potency score (higher = more potent) does the source give for TTCATCAAACAAGATCTCCCCT here?
Answer: 0.55

Question: For TCATCAAACAAGATCTCCCCTG, which sensor-assay potency score (higher = more potent) is on record?
Answer: -0.444

Question: How did the sensor-assay potency score (higher = more potent) turn out when TTTCATTAACAGGAACACCTGC was run?
Answer: 0.405

Question: Which sensor-assay potency score (higher = more potent) does the source give for TAGTTACATAGATCTCAGGCTG here?
Answer: -0.122

Question: Which sensor-assay potency score (higher = more potent) does the source give for ATTAACAGGAACACCTGCCCAG here?
Answer: 0.146

Question: With TTGGTGCAGATGACTGAGGAAC as the sequence, how does the sensor-assay potency score (higher = more potent) read?
Answer: -1.39

Question: For TTCCTGTTCAGACAGCATCTCC, which sensor-assay potency score (higher = more potent) is on record?
Answer: -0.954

Question: With TTCATTAACAGGAACACCTGCC as the sequence, how does the sensor-assay potency score (higher = more potent) read?
Answer: 0.858

Molecular target: C20orf112
Experiment: as above
Conditions: shRNA

Question: Which sensor-assay potency score (higher = more potent) does the source give for TAGATCTCTAGACGCATCCGCT here?
Answer: 0.0864

Question: ATTGTCCTCATGGTCATCGTGG was tested. Which sensor-assay potency score (higher = more potent) did it give?
Answer: -0.617

Question: For TCGTCATCATCTGCCGTCGGGG, which sensor-assay potency score (higher = more potent) is on record?
Answer: -1.61

Question: With TTGACTGTGGAGGTTCTGCGGG as the sequence, how does the sensor-assay potency score (higher = more potent) read?
Answer: -0.683

Question: For TTGATGGAATCGTAGCTCCCAG, which sensor-assay potency score (higher = more potent) is on record?
Answer: -1.02

Question: Which sensor-assay potency score (higher = more potent) does the source give for TTTCATGCTGAGGTCCGTGGGC here?
Answer: -0.763

Question: TTGTCTCGCTCTCACAGGCAGC was tested. Which sensor-assay potency score (higher = more potent) did it give?
Answer: -1.65

Question: ATCGTCGTCATCATCTGCCGTC was tested. Which sensor-assay potency score (higher = more potent) did it give?
Answer: -0.187

Question: For TTCATCTGCAGAGCGCAGCAGG, which sensor-assay potency score (higher = more potent) is on record?
Answer: -0.526

Question: TTCATCTTGTCATTGTCCTCAT was tested. Which sensor-assay potency score (higher = more potent) did it give?
Answer: 0.226

Question: For TTCTTGTCTCGCTCTCACAGGC, which sensor-assay potency score (higher = more potent) is on record?
Answer: -0.87

Question: With TTTCTTGTCTCGCTCTCACAGG as the sequence, how does the sensor-assay potency score (higher = more potent) read?
Answer: -0.96

Molecular target: C20orf54
Experiment: as above
Conditions: shRNA

Question: TTACTCTCCAACTAGTGGGCTT was tested. Which sensor-assay potency score (higher = more potent) did it give?
Answer: -0.23

Question: With TTCCCTTCTAACACCCTTGGGC as the sequence, how does the sensor-assay potency score (higher = more potent) read?
Answer: 0.125

Question: With ATCTCAGTGACATTGACGCAGG as the sequence, how does the sensor-assay potency score (higher = more potent) read?
Answer: -1.25

Question: With TCAGTGACATTGACGCAGGTAG as the sequence, how does the sensor-assay potency score (higher = more potent) read?
Answer: -0.422

Reference: the OligoGym collection
